This passage reports Potency and outcome results from PubChem BioAssay (NCATS).

Results filed as inconclusive are left out. Active and inactive are the calls of the source. Calls come from the whole dose curve; as a rule, active = well fitted curve in the direction sought with a large enough effect; inconclusive = small, poorly fitted or top-dose-only effect, or another doubt; inactive = no such curve, though single readings can be large; an effect the other way counts as inactive or inconclusive.

Assay [1] concerns the target Protein phosphatase 1D (Homo sapiens) (UniProt O15297). Put plainly: RapidFire Mass Spectrometry qHTS Assay for Modulators of WT P53-Induced Phosphatase 1 (WIP1) (AID 1347424).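 Note: amount of dephosphorylated VEPPL-S-QETFS peptide product formed by WIP1; series mostly up to about 63 µM.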 Put shortly:
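10 nM WIP1 preincubated with compounds 1 hr at room temperature in pH 7.5 Tris buffer with 30 mM MgCl2, 1 mM TCEP; 2 uM VEPPL-pS-QETFS phosphopeptide for 5 min, formic acid quench; dephosphorylated product quantified by RapidFire MS against labelled standard.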

The target is the same in assay [2]. Put plainly: Rhodamine-PBP qHTS Assay for Modulators of WT P53-Induced Phosphatase 1 (WIP1) (AID 1347425). Put shortly: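 WIP1 (5 nM final) was preincubated with compound for 1 hour at room temperature. It then dephosphorylated 10 uM VEPPL-pS-QETFS peptide in Tris-HCl pH 7.5 with 30 mM MgCl2. Released Pi was detected by 10 uM Rh-PBP fluorescence (ex 525/em 598 nm) read at 1-min intervals for 11 min, as delta f1 - f0.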
A general note: Quantitative high-throughput screening tests each substance at several concentrations.

The nature of assay [3]: Primary qHTS for inhibitors of La Crosse Virus (LACV) - induced cell death in SH-SY5Y cells (AID 1508616).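 Note: top concentration of the series differs between compounds; higher means more rescue of cells from virus-induced death.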 Put shortly: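 SH-SY5Y cells (6000/well) plated 24 h, then given compounds by pin transfer and LACV at 0.01 MOI for 6 days at 37C. Viability measured by ATPLite luminescence, normalized to infected DMSO and uninfected DMSO.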
In assay [4] the target is Calcium and integrin-binding protein 1 (Homo sapiens) (UniProt Q99828). Description: Primary qHTS for Identification of Calcium Integrin Binding Protein 1 (CIB1) Competitor (AID 1508620). Note: top concentration of the series differs between compounds. Put shortly: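 Fluorescence polarization competition: GST-tagged CIB1 (1 uM final) preincubated with compound 15 min at room temperature, then FITC-labelled alphaIIb peptide (100 nM final) added. After 15 min at room temperature, polarization read at Ex 480/Em 540.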
Sequence of Calcium and integrin-binding protein 1 (Homo sapiens) (Q99828 whole entry, looked up): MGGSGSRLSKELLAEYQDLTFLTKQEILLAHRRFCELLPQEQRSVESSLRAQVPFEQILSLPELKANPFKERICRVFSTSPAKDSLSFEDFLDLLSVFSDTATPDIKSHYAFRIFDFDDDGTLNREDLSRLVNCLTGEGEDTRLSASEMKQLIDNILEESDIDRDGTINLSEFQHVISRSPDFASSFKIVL

The nature of assay [5]: Validation qHTS assay for inhibitors of Activation Induced Cytidine Deaminase (AID): UDG Counterscreen signal (AID 1347427). Summed up: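 Counterscreen read of UDG activity (2 U/mL, 4/3x) in the FRET deamination format with AID (1 uM, 4/3x), DJC20/DJC23 substrates (250 nM, 4x), 4 h at room temperature. NaOH stop, fluorescence at 560 ex/665 em.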
For assay [6], the target named is Single-stranded DNA cytosine deaminase (Homo sapiens) (UniProt Q9GZX7). Put plainly: Validation qHTS assay for inhibitors of Activation Induced Cytidine Deaminase (AID): AID signal (AID 1347429). Put shortly: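 FRET deamination assay: 1 uM AID (4/3x stock) with UDG, compound up to 114 uM, then 250 nM DJC20/DJC23 substrate (4x stock) for 4 hr at room temperature. NaOH added, 30 min; fluorescence read 540/590 nm.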
Sequence of Single-stranded DNA cytosine deaminase (Homo sapiens) (Q9GZX7 whole entry, looked up): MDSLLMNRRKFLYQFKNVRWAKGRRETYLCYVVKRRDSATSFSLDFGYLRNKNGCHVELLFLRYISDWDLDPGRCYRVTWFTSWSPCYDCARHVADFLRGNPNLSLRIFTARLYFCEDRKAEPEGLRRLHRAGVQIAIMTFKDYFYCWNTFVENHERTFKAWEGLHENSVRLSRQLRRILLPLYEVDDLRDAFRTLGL

Assay [7] in a line: qHTS to identify inhibitors of the type 1 interferon - major histocompatibility complex class I in skeletal muscle: primary screen against the NCATS Mechanism Interrogation Plate v5.0 (MIPE) Libary (AID 1347411). Note: nearly all actives have a fitted effect of over 65% in size. Summed up: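 Immortalized human myoblasts (C25cl48) with HiBit knocked into endogenous HLA-B*08:01 were stimulated with 4 ng/ml IFN-beta and given compounds in 11-point 1:3 titration from 46 uM. After 24 h at 37 C, lytic HiBiT luminescence was read.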

Sequence of Protein phosphatase 1D (Homo sapiens) (O15297 whole entry, looked up): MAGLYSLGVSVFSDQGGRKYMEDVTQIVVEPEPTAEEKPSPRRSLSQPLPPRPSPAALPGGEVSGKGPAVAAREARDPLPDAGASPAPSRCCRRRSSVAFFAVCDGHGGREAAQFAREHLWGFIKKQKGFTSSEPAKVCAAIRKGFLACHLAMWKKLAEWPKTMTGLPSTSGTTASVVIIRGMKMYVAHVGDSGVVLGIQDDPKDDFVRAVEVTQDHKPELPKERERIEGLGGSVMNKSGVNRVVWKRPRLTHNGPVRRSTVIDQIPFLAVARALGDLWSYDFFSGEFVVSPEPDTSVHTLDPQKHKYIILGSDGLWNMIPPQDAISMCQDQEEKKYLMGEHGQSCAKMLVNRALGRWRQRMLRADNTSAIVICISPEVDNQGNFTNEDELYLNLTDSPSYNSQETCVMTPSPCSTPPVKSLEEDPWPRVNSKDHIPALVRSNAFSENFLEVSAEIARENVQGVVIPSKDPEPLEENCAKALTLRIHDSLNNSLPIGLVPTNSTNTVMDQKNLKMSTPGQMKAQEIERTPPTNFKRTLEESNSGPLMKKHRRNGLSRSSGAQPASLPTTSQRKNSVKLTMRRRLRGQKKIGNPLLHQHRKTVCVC

Regarding `Cc1[nH]cnc1CN1CCc2c(c3ccccc3n2C)C1=O`, the Potency entry in assay [1], in assay [3] and in assay [4] was “inactive” in each case. Moreover, the compound was called inactive in assay [2].
With `CN1CCC[C@H]1c1cccnc1`, the Potency result in assay [5], in assay [6] and in assay [3] was “inactive” in each case.
On to `CCCSc1ccc2nc(NC(=O)OC)[nH]c2c1`, for which the Potency entry in assay [1] and in assay [4] was “inactive” in each case. For the same compound, the compound was called inactive in assay [2].
As to `COC(=O)C1=C(C)NC(C)=C(C(=O)OCC(C)=O)C1c1ccccc1[N+](=O)[O-]` (centres undefined), the call in assay [2] was inactive. In addition, the Potency result in assay [3] and in assay [4] was “inactive” in each case.
Take `C[N+](C)(C)CC(=O)[O-]`: the Potency result in assay [5], in assay [6] and in assay [3] was “inactive” in each case.
Take `O=C(O)[C@@H]1C[C@H](C(=O)O)N1`: the Potency entry in assay [5], in assay [6] and in assay [3] was “inactive” in each case.
For `Cc1nc2sccn2c(=O)c1CCN1CCC(=C(c2ccccc2)c2ccc(F)cc2)CC1`, the Potency result in assay [5], in assay [6] and in assay [3] was “inactive” in each case.
`Cc1ccc(C(=O)O[C@H](C(=O)O)[C@@H](OC(=O)c2ccc(C)cc2)C(=O)O)cc1` (tested in a mixture with another compound): the Potency result in assay [5], in assay [6] and in assay [3] was “inactive” each time.
On to `Cc1c(Nc2ncccc2C(=O)O)cccc1C(F)(F)F`, for which the Potency result in assay [1], in assay [3] and in assay [4] was “inactive” throughout. Also, in assay [2], the outcome was inactive.
As for `O=C(O)[C@H](CC(=O)N1C[C@H]2CCCC[C@H]2C1)Cc1ccccc1`, the Potency entry in assay [7] and in assay [4] was “inactive” in each case.
With `N#C/C(=C\c1ccc(O)c(O)c1)C(=O)NCCCc1ccccc1`, the Potency result in assay [5] and in assay [6] was “inactive” throughout.
Take `O=C(O)/C=C/C(O)c1ccc(Cl)cc1` (centres undefined): the Potency result in assay [5] and in assay [6] was “inactive” in each case.
`CC(C)ON([C@@H](C(=O)NO)C(C)C)S(=O)(=O)c1ccc(-c2ccccc2)cc1`: the Potency entry in assay [5] and in assay [6] was “inactive” in each case.
For the compound `CC1(C)[C@@H](O)CC[C@]2(C)[C@H]3C(=O)C=C4[C@@H]5C[C@@](C)(C(=O)O)CC[C@]5(C)CC[C@@]4(C)[C@]3(C)CC[C@@H]12`, the Potency entry in assay [7] and in assay [4] was “inactive” in each case.
